Most compounds without a hit are left out; they make up all but 2.9% or so of the library.
ADAM17 inh: inhibitors of human ADAM17; P78536; recombinant ADAM17, EDANS/DABCYL FRET peptide cleavage; inhibition, % at 6.95 µM; hit rate 0.83% among 370,000; AID 720648;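 active = inhibition above the mean of compounds lying between control limits plus 3 SD, set per campaign, cut at about 8.5% in these data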;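 note: 0% = DMSO-only wells as the low control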
PLC-gamma1 inh: inhibitors of human phospholipase C gamma1 | purified PLC-gamma1, fluorogenic substrate, fluorescence | inhibition, % at 12.2 µM | hit rate 0.84% among 370,000; in the data active = inhibition above about 9.5%
ADAM10 inh: inhibits human ADAM10; AID 720582; hit rate 0.62% among 370,000; inhibition, % at 7 µM; O14672; recombinant ADAM10, EDANS/DABCYL FRET peptide cleavage, 3 h;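 active = inhibition above a per-campaign cutoff equal to the mean of compounds falling between control-based bounds plus 3 SD, cut at about 20% in these data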;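 note: 0% = DMSO wells while the 100% control is not disclosed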
Target sequence (O14672 214-748 limits assumed): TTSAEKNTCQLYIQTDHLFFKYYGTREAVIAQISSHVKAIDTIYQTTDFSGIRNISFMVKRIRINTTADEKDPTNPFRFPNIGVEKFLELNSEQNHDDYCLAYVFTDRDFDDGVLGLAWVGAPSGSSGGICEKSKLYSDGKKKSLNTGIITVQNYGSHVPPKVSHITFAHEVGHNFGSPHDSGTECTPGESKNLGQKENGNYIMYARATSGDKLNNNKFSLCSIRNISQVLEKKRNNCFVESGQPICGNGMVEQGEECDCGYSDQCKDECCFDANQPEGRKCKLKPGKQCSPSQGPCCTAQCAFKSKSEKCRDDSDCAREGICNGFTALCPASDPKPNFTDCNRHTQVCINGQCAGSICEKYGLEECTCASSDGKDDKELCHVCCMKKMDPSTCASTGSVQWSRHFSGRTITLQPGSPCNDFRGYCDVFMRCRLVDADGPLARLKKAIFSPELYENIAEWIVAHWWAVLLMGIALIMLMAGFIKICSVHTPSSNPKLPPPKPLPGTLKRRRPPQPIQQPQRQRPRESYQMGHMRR
PLCb3 inh: PLC-beta3 (human) inhibition, primary screen; Q01970; Purified PLC-beta3, fluorogenic substrate, fluorescence; inhibition, % at 12.2 µM; hit rate 0.18% among 370,000; AID 720704; in the data active = inhibition above about 11%;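 note: 0% = median of compound wells on plate and 100% = full blocker control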
KLK7 zymogen act: proKLK7 (human) activation, primary screen; AID 652039; hit rate 0.9% among 370,000; P49862; activation, % at 7 µM; purified proKLK7, EDANS-DABCYL substrate fluorescence; 100% is mature enzyme control, 0% vehicle;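 active = activation above the mean of all tested compounds plus 3 SD, computed per campaign excluding outliers beyond control limits, cut at about 13% in these data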
ADAM10 confirm: confirmation of inhibitors of human ADAM10. shares compounds with ADAM10 inh. ADAM10 QFRET peptide cleavage, EDANS fluorescence. inhibition, % at 6.95 µM. hit rate 1% among 2,100. AID 743208;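 active = inhibition above about 20% chosen separately for each screening run, limit read from the data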;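 note: 0% = DMSO wells and 100% = marimastat wells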
ADAM17 ctr: inhibits human ADAM17 in ADAM10 exosite counter-screen; shares compounds with ADAM10 inh; ADAM17 QFRET peptide cleavage, EDANS fluorescence; inhibition, % at 6.95 µM; hit rate 0.5% among 2,100;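 active = mean triplicate inhibition above the solvent-only control wells' mean plus 3 SD, cut at about 12% in these data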;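 note: 0% = DMSO wells and 100% = marimastat wells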
ADAM10 counter: inhibits human ADAM10 in ADAM17 exosite counter-screen; shares compounds with ADAM17 inh; recombinant ADAM10, EDANS/DABCYL FRET peptide cleavage, 3 h; inhibition, % at 6.95 µM; hit rate 47% among 2,900; AID 743256;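 active = mean inhibition over the triplicate runs exceeds the activity threshold set in the earlier primary screen, cut at about 20% in these data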;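 note: 0% = DMSO wells and 100% = marimastat wells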
ADAM17 confirm: confirmation of inhibitors of human ADAM17. shares compounds with ADAM17 inh. recombinant ADAM17, EDANS/DABCYL QFRET peptide cleavage. inhibition, % at 6.95 µM. hit rate 65% among 2,900;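 active = mean inhibition across replicates above the hit cutoff set in the primary screen, cut at about 8.5% in these data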;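 note: 0% = DMSO wells and 100% = marimastat wells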
* marks the source's active call; other numbers are inactive results; i = inactive; x = not tested or not shown.

SMILES	ADAM17 inh	PLC-gamma1 inh	ADAM10 inh	PLCb3 inh	KLK7 zymogen act	ADAM10 confirm	ADAM17 ctr	ADAM10 counter	ADAM17 confirm
COc1ccc(CN(CCC(c2ccc(F)cc2)C2CCOC(C)(C)C2)C(=O)c2ccco2)cc1 (stereo not given)	14*	9	22*	4	1	5	2	25*	15*
O=C(OC(c1ccc(NS(=O)(=O)c2ccccc2)cc1)(C(F)(F)F)C(F)(F)F)c1ccccc1	13*	2	32*	3	1	4	2	36*	18*
COCOCCn1cc(CN2CCS(=O)(=O)N(Cc3ccc(-c4ccc(Cl)c(Cl)c4)cc3)C(C)C2=O)nn1 (stereo not given)	11*	2	23*	0	0	7	2	35*	19*
CCCCn1nnnc1C(c1cc2ccccc2o1)N1CCN(c2ccccc2F)CC1 (stereo not given)	-1	2	-7	1	0	x	x	x	x
COc1ccccc1S(=O)(=O)N(C)C[C@@H]1Oc2cc(C#CCC(C)C)ccc2S(=O)(=O)N([C@H](C)CO)C[C@@H]1C	11*	-1	26*	0	0	8	3	46*	26*
CCCc1nc2ccccc2c(C(=O)OC(C)C(=O)NCc2ccc3c(c2)OCO3)c1CC (stereo not given)	10*	3	27*	0	0	3	1	25*	12*
COCCOC(=O)c1c(C)n(C)c2ccc(OC(=O)c3c(OC)cccc3OC)cc12	10*	2	21*	-5	0	6	1	13	9.1*
COc1ccc(S(=O)(=O)N2CCC(C(=O)NC3CC(C)(C)NC(C)(C)C3)CC2)cc1	-1	4	2	-7	-1	x	x	x	x
CCOC(=O)Cn1nnnc1CN(Cc1cccs1)Cc1cc2cc(C)cc(C)c2[nH]c1=O	-20	-43	-80	-62	-7	x	x	x	x
COc1cc(NC(=S)NCCC(c2ccccc2)c2ccccc2)cc(OC)c1	12*	-2	23*	-1	0	9	2	20*	13*
COc1ccc(OC)c(-n2c(-c3cc(-c4ccc(F)cc4)n[nH]3)n[nH]c2=S)c1	9.3*	2	20*	2	0	1	1	0	3
C=CCc1cccc(CNc2nc3ccccc3n2C)c1O	11*	2	20*	-4	0	3	1	32*	17*
CCC(=O)N(Cc1ccco1)c1nc(C(=O)Nc2ccc(Cl)cc2)c(C)s1	11*	3	22*	-2	1	11	3	32*	17*
CCC(=O)c1ccc(N2CCN(C(=O)c3cccc(F)c3)CC2)c(F)c1	-2	-2	1	-2	0	x	x	x	x
CCc1cc(Cn2nc(-c3ccccc3)cc2C(=O)NCc2cccc(Br)c2)on1	14*	3	21*	2	0	13	4	36*	22*
Cc1ccc(O)c(-c2cc(-c3ccccc3C)[nH]n2)c1	9.8*	1	24*	2	0	8	3	27*	12*
COC(=O)[C@]12C[C@H](CC(=O)NCc3cccc4ccccc34)C(=O)N(Cc3ccco3)C1=C[C@H](C(C)(C)C)O[C@@H]2C	9.4*	1	24*	-2	0	8	3	32*	15*
O=[N+]([O-])c1cc(Cl)cc(/C=N/NC(=S)Nc2ccc(S(=O)(=O)N3CCOCC3)cc2)c1O	17*	-20	35*	-32	0	8	1	29*	18*
COc1cc(/C=N/NC(=O)Cn2nnc3ccccc32)ccc1O	-2	-1	-18	2	-2	x	x	x	x
O=C(N/C(=C/c1ccccc1)C(=O)N1CCCCC1)c1ccc(Br)o1	-3	1	9	-10	0	x	x	x	x
Cc1ccc(S(=O)(=O)N2CCC[C@H]2C(=O)NCc2ccccc2Cl)cc1	1	-3	-3	0	0	x	x	x	x
NC(=O)Nc1cccc2ccccc12	-7	-12	-36	-15	-1	x	x	x	x
Cc1cccc(COc2ccc(/C=N/NC(=O)c3nnn(-c4nonc4N)c3CN3CCCCC3)cc2)c1	-1	1	5	-3	1	x	x	x	x
Cc1ccccc1-n1c(SCC(=O)N/N=C/c2c(C)nn(-c3ccccc3)c2C)nc2ccccc2c1=O	11*	4	21*	2	0	7	2	33*	16*
Cc1ccc(C2CN(C)C3(C(=O)Nc4ccccc43)C23COc2ccccc2C3=O)cc1 (stereo not given)	9.6*	1	27*	1	0	7	3	35*	19*
SMILES	ADAM17 inh	PLC-gamma1 inh	ADAM10 inh	PLCb3 inh	KLK7 zymogen act	ADAM10 confirm	ADAM17 ctr	ADAM10 counter	ADAM17 confirm
CC(=O)Nc1ccc(S(=O)(=O)C(C#N)c2nc3ccccc3nc2NCCN2CCOCC2)cc1 (stereo not given)	-49	-39	-152	-59	-1	x	x	x	x
COc1ccc(-c2noc3c2-c2nc(C4CCCCC4)sc2CC3)cc1	-1	-1	-1	1	0	x	x	x	x
Cc1cc(=O)oc2c3c(cc(OCC(=O)NCc4cccnc4)c12)OC(C)(C)CC3	i	i	i	i	12	x	x	x	x
COc1ccc(Cl)cc1NS(=O)(=O)c1cccc(C(=O)NCC(c2ccco2)N2CCCC2)c1 (stereo not given)	6	1	-5	3	0	x	x	x	x
COc1ccc(C2NCCc3cc(OC)c(OC)cc32)cc1OC (stereo not given)	0	-31	-1	-45	3	x	x	x	x
CC(C)C1C(=O)N(Cc2cn(CC3CCCCC3)nn2)CCS(=O)(=O)N1Cc1ccc(-c2ccccc2)cc1 (stereo not given)	11*	4	22*	5	0	14	3	38*	15*
C(=N\n1cnnc1)/c1ccc(OCc2cccc3ccccc23)cc1	9.7*	7	23*	3	0	0	0	0	4
Cc1ccc(Nc2nc(N/N=C/c3c[nH]c4ccccc34)nc(N3CCOCC3)n2)cc1	10*	4	22*	3	-1	8	3	27*	16*
NNC(=O)/C(=N/Nc1ccccc1)S(=O)(=O)c1ccc(Cl)cc1	11*	-4	21*	-13	-1	4	3	15	9.9*
